A selection: hits, their analogues and other compounds. The true share with any hit is near 19%.
VP16 counter: VP16 counterscreen qHTS for inhibitors of ROR gamma transcriptional activity. hit rate 3.5% among 310,000. Potency, µM (series often up to 53.6 µM), for the others: at the top dose activity, negative = inhibition, hits mostly inhibitors. AID 2546, 2010. Drosophila S2 Gal4-VP16 UAS-luciferase, luminescence, 20 h;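 further: Gal4-VP16 expression switched on by copper sulfate through the metallothionein promoter; nearly all actives have a fitted effect of over 50% in size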
TDP1 block: qHTS Assay for Inhibitors of Tyrosyl-DNA Phosphodiesterase (TDP1) | AID 485290, 2010 | hit rate 0.28% among 350,000 | recombinant TDP1, AlphaScreen DNA substrate cleavage | Potency, µM (series often up to 130 µM), inactives show at the highest dose activity change, negative = inhibition, most hits filed as inhibitors; further: nearly all actives have a fitted effect of over 40% in size
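Steps: enzyme plus compound, 15 min RT; add biotin/phosphotyrosine-FITC oligonucleotide (15 nM final), react 5 min; add donor/acceptor beads (10 ug/ml final), 10 min; read AlphaScreen. Tdp1 at 1 nM final.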
TDP1 cell noCPT: qHTS for Inhibitors of human tyrosyl-DNA phosphodiesterase 1 (TDP1): qHTS in cells in absence of CPT. DT40 Tdp1-/- hTDP1 cells, no CPT, ATP luminescence, 48 h. Potency, µM (doses to about 46.2 µM), inactives show top-dose activity change, negative = growth inhibition, usual class: inhibitors. hit rate 15% among 420,000; further: nearly all actives have a fitted effect of over 55% in size
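Chicken DT40 Tdp1-/- cells complemented with human TDP1, screened without camptothecin (DMSO vehicle only), 400 cells/well. Compounds pin-transferred, cells incubated at 37 °C for at least 48 hr. Growth read as ATP-dependent luminescence (CellTiter-Glo, 30 min at RT).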
RORg inh: qHTS for inhibitors of ROR gamma transcriptional activity | Nuclear receptor ROR-gamma (Mus musculus), P51450 | Drosophila S2 Gal4-RORgamma UAS-luciferase reporter, 20 h | AID 2551, 2010 | hit rate 5.4% among 310,000 | Potency, µM (series often up to 53.6 µM), without a hit: at the top dose activity change, negative = inhibition, actives largely listed as inhibitors; further: nearly all actives have a fitted effect of over 60% in size
Target sequence (P51450 whole entry, looked up, the tested form may be a part): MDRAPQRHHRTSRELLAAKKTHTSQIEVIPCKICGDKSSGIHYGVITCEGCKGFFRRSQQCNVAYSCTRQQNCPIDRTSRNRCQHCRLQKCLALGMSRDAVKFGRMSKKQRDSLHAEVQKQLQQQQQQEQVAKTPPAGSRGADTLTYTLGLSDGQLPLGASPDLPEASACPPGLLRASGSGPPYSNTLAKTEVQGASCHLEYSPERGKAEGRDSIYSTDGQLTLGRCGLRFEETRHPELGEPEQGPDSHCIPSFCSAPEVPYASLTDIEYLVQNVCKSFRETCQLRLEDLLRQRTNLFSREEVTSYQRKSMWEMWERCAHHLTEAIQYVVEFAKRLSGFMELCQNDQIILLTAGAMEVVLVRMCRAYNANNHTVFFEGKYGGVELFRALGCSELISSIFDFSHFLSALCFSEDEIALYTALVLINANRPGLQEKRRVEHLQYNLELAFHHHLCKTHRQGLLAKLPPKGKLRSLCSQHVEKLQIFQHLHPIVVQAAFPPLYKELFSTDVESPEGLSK
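Luminescence from a UAS-regulated Photinus luciferase reporter in stably transfected Drosophila Schneider cells is measured; decreased signal marks ROR gamma inhibition. Fusion expression is induced by 700 uM copper sulfate for 20 hr.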
DT40 TDP1 CPT: qHTS for Inhibitors of human tyrosyl-DNA phosphodiesterase 1 (TDP1): qHTS in cells in presence of CPT. chicken DT40 Tdp1-/-;hTDP1 cells + 20 nM CPT, ATP luminescence, 48 h. Potency, µM (series often up to 46.2 µM), inactives show at the top dose activity change, negative = growth inhibition, most hits filed as inhibitors. hit rate 12% among 420,000. AID 686979, 2013; further: nearly all actives have a fitted effect of over 55% in size
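Cell growth measured by CellTiter-Glo luminescence after a minimum 48 h, 37 C compound exposure with 20 nM CPT in Tdp1-knockout DT40 cells stably expressing hTDP1, seeded 400/well; qHTS titration format.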
* hit, by the source's call; ? = inconclusive; · = not tested or not shown; [ ] = remark or other dose. The call rests on the fitted dose curve; in most records, active means well fitted curve in the direction sought with a large enough effect; inconclusive means small, poorly fitted or top-dose-only effect, or another doubt; inactive means no such curve, though single readings can be large; an effect the other way counts as inactive or inconclusive. On the % scale 0 is the no-effect control and ±100 the full control effect; potency means the concentration at half of the fitted maximal effect.

SMILES	VP16 counter	TDP1 block	TDP1 cell noCPT	RORg inh	DT40 TDP1 CPT
Cc1ccccc1/C=N/NC(=O)Cc1ccc(Cl)cc1	6%	5%	-28%	27%	0%
C=CCOc1ccc(C2/C(=C(/O)c3ccc(OC)cc3)C(=O)C(=O)N2CCN2CCNCC2)cc1 (configuration not stated)	5%	·	0%	5%	21%
COC(=O)c1ccc(NC(=O)CS(=O)(=O)c2ccccc2)cc1	-8%	2%	-22%	-5%	-2%
COC(=O)c1ccc(NC(=O)C23CCC(C)(C(=O)O2)C3(C)C)cc1 (configuration not stated)	6%	4%	-19%	?	1%
CC(C)c1ccccc1NC(=O)Nc1ccc2c(c1)OCO2	25%	4%	-20%	24%	16µM*
O=C(c1ccc(Cl)c(S(=O)(=O)N2CCCCCC2)c1)N1CCCC(C(F)(F)F)C1 (configuration not stated)	·	-2%	?	·	?
Cc1ccc2[nH]c(=O)c(CN(CCO)Cc3nnnn3Cc3ccco3)cc2c1	·	2%	?	·	-29%
Cc1c(Cc2ccccc2)c(=O)oc2cc(OCC(=O)NCC(O)c3ccccc3)ccc12 (configuration not stated)	-10%	6%	18µM*	28%	?
O=C(NNC(=S)NC(=O)c1ccccc1[N+](=O)[O-])c1ccccc1O	-16%	9%	18µM*	-15%	?
CCN(CC)S(=O)(=O)c1ccc(C(=O)Nc2nnc(NC(=S)Nc3ccccc3)s2)cc1	?	6%	23µM*	?	?
CC(C)COP(=O)(OCC(C)C)C(Nc1ccccc1)c1ccc2c(c1)OCO2 (configuration not stated)	-22%	-6%	?	?	15µM*
O=C1Nc2ccccc2C12OCC1(CO2)COC2(OC1)C(=O)Nc1ccccc12 (configuration not stated)	-9%	0%	-29%	30%	-22%
Cc1c(OCC(=O)N(C)C)ccc2c3c(c(=O)oc12)CCCCC3	3%	6%	?	2%	-16%
C=C(C)COc1ccc2c(C)c(CCC(=O)NC3CC3)c(=O)oc2c1	-21%	1%	?	-20%	18µM*
COC(=O)CCNC(=O)N1CCN(c2nnc(C)c3c(C)n(-c4ccc(Cl)cc4)nc23)CC1	·	7%	3%	·	-6%
CCOC(=O)N(C)c1ccc(C(O)(C(F)(F)F)C(F)(F)F)cc1	-3%	0%	?	25%	?
CCOc1ccccc1N(CC(=O)Nc1ccc(OC)cc1)S(=O)(=O)c1ccccc1	2%	·	?	13%	?
Cc1cccc(S(=O)(=O)C(C#N)c2nc3ccccc3nc2N2CC(C)OC(C)C2)c1 (configuration not stated)	-8%	1%	26µM*	3%	26µM*
CCOc1ccc2nc(NC3=NC(c4ccc(OC)cc4)CC(=O)N3)nc(C)c2c1 (configuration not stated)	?	6%	21µM*	?	23µM*
NC(Cc1ccc(C(F)(F)F)cc1)c1csc(NC(=O)Nc2ccccc2Oc2ccccc2)n1 (configuration not stated)	·	·	18µM*	·	?
Cc1cccc(C)c1NC(=S)Nc1ccc(F)cc1	?	3%	-9%	10µM*	0%
O=c1c(Cl)c(N2CCOCC2)cnn1-c1nc2ccccc2[nH]1	?	4%	0%	?	-19%
CCCCn1c(SCC(=O)Nc2nnc(C(C)C)s2)nc2c1c(=O)n(C)c(=O)n2C	-4%	10%	18µM*	-1%	18µM*
O=C(COc1ccccc1[N+](=O)[O-])Nc1ccc(-c2nc3ccccc3s2)cc1	·	-5%	21µM*	·	21µM*
NC(c1ccccc1)c1csc(NC(=O)Nc2ccccc2Oc2ccccc2)n1 (configuration not stated)	·	·	15µM*	·	?
SMILES	VP16 counter	TDP1 block	TDP1 cell noCPT	RORg inh	DT40 TDP1 CPT
COc1ccc(-c2c(C#Cc3ccsc3)c3cc(-c4cccc5[nH]ccc45)ccc3n2C)cc1	·	2%	18µM*	·	?
N/C(=N\OC(=O)c1cccc([N+](=O)[O-])c1)c1ccccn1	-12%	-6%	-21%	?	?
C=CCn1c(=S)[nH]c2scc(-c3ccc(C)o3)c2c1=O	1.3µM*	11%	10µM*	0.28µM*	?
COC(=O)c1ccccc1NC(=S)NC(=O)C1CC1	-20%	0%	-14%	13µM*	?
COc1ccc(C(=O)n2nnc3ccccc32)cc1Br	-13%	7%	?	-3%	16µM*
Cc1ccc(-c2nc3ccccc3[nH]2)cc1NC(=O)c1ccc2c(c1)OCO2	-4%	4%	?	26%	?
CCOC(=O)N1CCN(S(=O)(=O)c2ccc(C(=O)NNc3nc4ccc(Cl)cc4s3)cc2)CC1	?	8%	21µM*	7.1µM*	21µM*
Cn1c(SCC(=O)Nc2ccc(F)cc2)nnc1-c1cccnc1	0%	1%	-6%	28%	1%
CNc1ccc(-c2cccc(C(C)=O)c2)cn1	·	·	-16%	·	?
CSc1nc(N(C)C)nc(N2CC(=O)N(CCNS(=O)(=O)c3ccc(C)cc3)C2=N)n1	-13%	3%	-25%	?	-2%
c1ccc(COn2nnc3ccccc32)c(COn2nnc3ccccc32)c1	-3%	9%	10µM*	-8%	18µM*
Cc1ccc(N(CC(=O)N/N=C/c2ccc(OC3CSC3)cc2)S(=O)(=O)c2ccccc2)cc1	-3%[0.365 µM]	0%	-13%	8%	-9%
CN(C)C(=O)c1nc2ccccc2s1	6%	3%	-7%	10%	9%
Nc1c(N=Nc2ccc([N+](=O)[O-])cc2)c(S(=O)(=O)O)cc2cc(S(=O)(=O)O)c(/C=C/c3ccccc3)c(O)c12	·	·	14µM*	·	10µM*
CCN1C(=O)NC(c2ccccc2)(c2ccccc2)C1=O	·	·	-7%	·	1%
O=C(Nc1ccccc1O)c1ccccc1O	?	2%	?	?	?
Cc1ccc(-c2noc(-c3ccccc3C(=O)N3CCN(C)CC3)n2)cc1	-1%	3%	?	-1%	-1%
O=C(NCc1ccccn1)C1CCCN(S(=O)(=O)c2cc(Cl)ccc2Cl)C1 (configuration not stated)	·	·	8.2µM*	·	9.2µM*
COc1ccc(S(=O)(=O)N2CCCC2C(=O)NCc2cccs2)cc1 (configuration not stated)	1%	-2%	-22%	?	-27%
Cc1ccc(S(=O)(=O)N2CCCCC2)cc1NC(=O)CN1CCCC1c1cccs1 (configuration not stated)	·	·	-24%	·	-25%
CCc1ccc(NC(=O)C(C)n2nc(C)c([N+](=O)[O-])c2C)cc1 (configuration not stated)	-16%	2%	-25%	4%	-19%

Screening data as filed in PubChem BioAssay.
